Results as given in PubChem BioAssay AID624330 (Southern Research Specialized Biocontainment Screening …, 2012).
In all, about 340,000 compounds went through this assay and about 2,100 (0.62%) were called active.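 The calls were made as follows: active = first-screen hits whose inhibition reached a set limit at any dose in the follow-up dose series; inconclusive = inhibition above the set first-screen limit but never retested; inactive = the rest.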 These entries were drawn from the full list. Potency and affinity values are given separately.

target: Rac GTPase-activating protein 1 (Homo sapiens) (UniProt Q9H0H5); assay: MgcRacGAP GTPase-activating activity inhibitors, confirmation, biochemical, ADP Hunter fluorescence, primary and confirmatory (AID 624330); details: MgcRacGAP-stimulated Rac1 GTP hydrolysis, at 30 µM, active compounds read high, GST-tagged Rac1 F28L mutant substrate;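 also: fluorescence reports GDP produced by GAP-driven GTP hydrolysis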
Sequence (Q9H0H5 whole entry, looked up): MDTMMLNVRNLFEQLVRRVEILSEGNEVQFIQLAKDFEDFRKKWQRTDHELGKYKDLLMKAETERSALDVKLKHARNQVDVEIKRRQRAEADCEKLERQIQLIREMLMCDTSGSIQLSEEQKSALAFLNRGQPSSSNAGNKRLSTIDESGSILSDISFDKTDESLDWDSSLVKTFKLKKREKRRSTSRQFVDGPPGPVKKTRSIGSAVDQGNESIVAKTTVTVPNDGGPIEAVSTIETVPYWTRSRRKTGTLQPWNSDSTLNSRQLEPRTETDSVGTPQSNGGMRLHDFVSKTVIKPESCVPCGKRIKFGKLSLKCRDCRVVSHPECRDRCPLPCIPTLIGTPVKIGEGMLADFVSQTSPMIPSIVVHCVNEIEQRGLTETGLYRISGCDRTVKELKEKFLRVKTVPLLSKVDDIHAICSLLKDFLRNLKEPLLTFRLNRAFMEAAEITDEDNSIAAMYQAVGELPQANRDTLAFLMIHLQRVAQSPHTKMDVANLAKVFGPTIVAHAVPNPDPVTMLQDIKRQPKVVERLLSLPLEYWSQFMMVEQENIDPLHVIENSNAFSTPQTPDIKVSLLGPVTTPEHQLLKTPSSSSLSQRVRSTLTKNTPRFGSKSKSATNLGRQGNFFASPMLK

inhibition, inactive:
CCn1ncc([N+](=O)[O-])c1C(=O)Nc1c(C)nn(Cc2ccc(F)cc2)c1C -5.73%, CN(C)S(=O)(=O)N1CCN(Cc2ccccc2)CC1 -9.47%, COc1cccc(C(=O)NC2(C(F)(F)F)N=C3SCCN3C2=O)c1 (centres undefined) 8.58%, COc1ccc(C(=O)N/N=C(/C)c2cccc(NC(=O)c3ccccc3F)c2)cc1 6.03%, Cc1nc2ccccc2c(=O)n1NC(=O)Cc1ccc(Br)cc1 1.21%, C=CCc1c(C)nc(-c2ccccc2)nc1Nc1ccccc1O -2.42%, C=CCc1c(C)nc(-c2ccccc2)nc1N/N=C/c1ccccc1 9.45%, COc1ccc(NC(=O)CN2C(=O)C(C)Oc3ccccc32)c(OC)c1 (centres undefined) 9.91%, CC(C)(C)C(=O)NCc1ccc(C(=O)CSc2nnc3n2CCCCC3)s1 9.14%, CCOc1ccc(C(CC(=O)O)NC(=O)c2ccco2)cc1OC (centres undefined) 5.75%, Oc1cccc(C=NNc2ccccn2)c1 2.05%, Oc1ccc(/C=N/Nc2ccc3ccccc3c2)c(O)c1 9.51%, COc1cccc(/C=N/Nc2cc(Cl)nc(C)n2)c1O -19.7%, Cc1cc(N/N=C/c2ccc(O)cc2O)c2ccccc2n1 -8.64%, Oc1ccc(/C=N/Nc2cccc3cccnc23)c(O)c1 0.03%, Cc1cc(N/N=C/c2ccc(O)cc2O)nc(-c2ccccc2O)n1 9.61%, Cc1ccc(-c2c(C(=O)NC(C)C)oc(=O)c3ccccc23)cc1 5.65%, CCCCSc1ncnc2c1ncn2C1CCCCO1 (centres undefined) 0.67%, CC12CCC(C(=O)Nc3cc(Cl)ccc3Cl)(C(Br)C1=O)C2(C)C (centres undefined) 8%, CC(=O)/C(=C/N(C)C)Sc1ccc(C)cc1 -4.58%, COC(=O)[C@@]12CCCN1[C@H](c1ccc(-c3ccccc3)cc1)[C@@H]1C(=O)N(C)C(=O)[C@@H]12 10.8%, O=C(COC(=O)CCS(=O)(=O)c1ccc(Cl)cc1)Nc1ncc(Cl)cc1Cl -0.72%, COc1ccc(/C=C2\SC(=O)N=C2N)cc1OC -3.06%, CCOc1ccc(N2C(=O)S/C(=C\c3ccc(O)c(OCC)c3)C2=O)cc1 9.4%, C=CCOc1ccc(/C=C2\SC(N)=NC2=O)cc1OC 7.81%, CCN=C1S/C(=C\c2cc(OCC)c(O)cc2Br)C(=O)N1CC 14.2%, NC1=NC(=O)S/C1=C\c1ccc(F)cc1 -6.63%, CCN=C1S/C(=C\c2ccc(OCC)c(OC)c2)C(=O)N1CC 2.65%, NC1=NC(=O)/C(=C\c2ccc(O)c([N+](=O)[O-])c2)S1 2.32%, CC(C)(C)c1ccc(/C=C2\SC(=O)N=C2N)cc1 2.11%, C/C=C/c1ccc(OCCN2CCc3ccccc3C2)c(OC)c1 17.9%, Cc1ccc(C)c(NC(=O)CN(C)C(=O)c2cc([N+](=O)[O-])ccc2N2CCOCC2)c1 5.45%, Cc1ccc(SCC(=O)OCC(=O)N(CC(C)C)C2CCS(=O)(=O)C2)cc1C (centres undefined) 9.24%, O=C(COC(=O)COc1ccc(Cl)cc1Br)NC1CC1 -1.39%, O=C(NCCN1CCOCC1)c1ccc(CS(=O)c2ccccc2Cl)o1 (centres undefined) -0.13%, COc1ccc(N2CCN(Cc3nc4sc(C)c(C)c4c(=O)[nH]3)CC2)cc1 -6.7%, COc1ccc(/C=C2/NC(=O)N(Cc3ccccc3F)C2=O)cc1OC 5.3%, COc1cc(/C=C2/NC(=O)N(Cc3ccccc3F)C2=O)cc(OC)c1O 26.3%, CSc1ccc(CN2CCC(n3nccc3NC(=O)C3CCOC3)CC2)cc1 (centres undefined) 3.42%, Cc1ccc[n+](CC(=O)Nc2ccc(C)c(C)c2)c1 -1.74%, CC(=O)c1ccc(NC(=O)C[n+]2cccc(C)c2)cc1 8.06%, CC(=O)Nc1ccc(NC(=O)CCc2ccc(C)o2)cc1 10.6%, Cc1ccc(NC(=O)CCc2ccc(C)o2)cc1 -3.13%, CCOC(=O)C1C(c2cc(OC)c(O)c(OC)c2)NC(=S)NC1(O)C(F)(F)F (centres undefined) 4.21%, Cc1ccc(CNC(=O)C(c2ccccc2)c2ccccc2)cc1 6.74%, COc1ccc(S(=O)(=O)NNC(=O)c2cc3ccccc3o2)cc1 9.6%, O=C(NC1CC1)c1cc(F)c(F)cc1Cl 6.75%, O=C(/C=C/c1ccc(Br)o1)Nc1nccs1 -0.09%, O=C(Nc1ccc2c(c1)OC1(CCCC1)O2)C1CC1 9.85%, Nc1ccc2c(c1)OC1(CCCCC1)O2 22.8%, CC(O)[C@H]1CNC(=O)C(=O)N1CCc1cccc(F)c1 (some centres undefined) 5.42%, CCN1CCN(C(=O)C2CCN(Cc3cc(Cl)ccc3O)CC2)CC1 12.1%, COc1cc(CN2CCN(c3cccc(C)c3C)CC2)cc(OC)c1O 27%, COc1cc(CN2CCC(C(=O)N3CCN(c4ccccc4F)CC3)CC2)cc(OC)c1O 23.4%, COc1ccccc1N1CCN(Cc2ccsc2)CC1 25.3%, COc1ccc(CN2CCC(C(=O)N3CCN(c4ccccc4F)CC3)CC2)cc1OC 8.86%, O=C(C1CC1)N1CCN(Cc2ccccc2)CC1 7.23%, COc1ccccc1N1CCN(Cc2ccc(Br)o2)CC1 29.6%, CCOc1ccc(CN2CCC(C(=O)N3CCN(c4ccccc4F)CC3)CC2)cc1OC 23.7%, CCC(C)NC(=O)C1c2ccccc2C(=O)N1Cc1ccc(F)cc1 (centres undefined) 8.48%, COc1ccc(NC(=O)CCCC(=O)O)cc1Cl 4.87%, CC(=O)c1ccc(S(=O)(=O)NCCC(=O)OC(C)C(=O)Nc2ccc(F)cc2)cc1 (centres undefined) 5.33%, N#C/C(=C\c1cn(CC(=O)N2CCCCC2)c2ccccc12)C(=O)NCc1ccc2c(c1)OCO2 8.24%, Cc1cc(NC(=O)c2ccc(C#N)cc2)n(-c2ccccn2)n1 4.99%, N#Cc1ccc(OCc2nnc(SCC(=O)N3CCCc4ccccc43)n2-c2ccccc2)cc1 3.45%, CCCCN(C)CCNC(=O)Cn1c(=O)sc2ccccc21 5.94%, NC(N)=Nc1ccc(C=C2C=Cc3ccccc32)cc1 1.28%, C=CCN(CC=C)Cc1nc(N)nc(Nc2ccccc2C)n1 6.1%, CC1(C)CC(=O)C([N+](=O)[O-])=C(NCCCC(=O)O)C1 6.3%, CCOC(=O)CN=C1CC(C)(C)CC2=C1Sc1ncnc(N(C)C)c1N2 6.53%, Cc1ccc(S(=O)(=O)/N=C/N(C)C)cc1 4.85%, O=C(NCc1ccco1)c1ccc(S(=O)(=O)N2CCOCC2)cc1 12.1%, CCOC(=O)c1ccc(NC(=O)Nc2c(C)nn(C)c2C)cc1 6.05%, CC1CC(=O)N(c2ccc(NCCc3ccccc3)c([N+](=O)[O-])c2)C1=O (centres undefined) 12.4%, COc1ccc(CCNc2ccc(N3C(=O)CC(C)C3=O)cc2[N+](=O)[O-])cc1 (centres undefined) 3.45%, COCCNC(=O)C1CCCN(S(=O)(=O)c2c(C)noc2/C=C/c2cccs2)C1 (centres undefined) 5.26%, Cc1cc(C)c(N)cc1C 5.41%, Cc1cc(Cc2cc(C)c(N)cc2C)c(C)cc1N 11.3%, COc1ccc(S(=O)(=O)N(C)C[C@H]2Oc3c(NC(=O)C4CC4)cccc3C(=O)N([C@H](C)CO)C[C@@H]2C)cc1 13.9%, CCc1ccc(Nc2oc(C)cc(=O)c2C(C)=O)cc1 2.6%, CC(=O)c1c(Nc2cccc(F)c2)oc(C)cc1=O 8.68%, O=C(c1cccc(NS(=O)(=O)c2ccc(Br)cc2)c1)N1CCN(c2ccccc2O)CC1 -1.11%, CC(O)CNc1nc2ccccc2n1CC(=O)NC12CC3CC(CC(C3)C1)C2 (centres undefined) -6.35%, O=C(Nc1ccccc1)c1cccc(NC(=O)c2ccco2)c1 11.5%, CCc1cc(OCCCCNCc2ccccc2)ccc1Cl 28.9%, CCCOc1ccc(OCCOCCNCc2ccccc2)cc1 19.2%, O=[N+]([O-])c1ccccc1OCCCNCc1ccccc1 21.2%, O=[N+]([O-])c1ccccc1OCCOc1ccccc1[N+](=O)[O-] 7.67%, Clc1cccc(Cl)c1OCCOCCNCc1ccccc1 22.1%, Cc1cc(Cl)cc(C)c1OCCNCc1ccccc1 26.3%, Cc1cc(OCCOCCN(C)C)ccc1Cl 9.69%, CCOc1ccc(OCCOCCNCCOC)cc1 12.8%, CC1(c2nnc(-c3cccc(Cl)c3)o2)CC(c2ccccc2)=NO1 (centres undefined) 6.54%, CCN(CC)CCCNC(=O)C1CCCN(c2nnc(N3CCCC3=O)s2)C1 (centres undefined) 8.15%, Cc1ccccc1C(=O)N1CCC(C(=O)Nc2ccccn2)CC1 3.54%, CC1CCCC(C)N1CC(O)COC1CCC(C(C)(C)C)CC1 (centres undefined) 8.37%, CC(C)(C)c1cccc(OCCCSc2ncccn2)c1 4.61%, O=C(N/C(=C/c1ccc(Br)cc1)C(=O)N1CCCCC1)c1ccccc1F 8.71%, Cc1ccc(OCCNCc2ccccc2)c(C)c1 20.6%, COCCNCCCCOc1c(Cl)cc(C)cc1Br 27.8%, Cc1cc(C)c(C)c(OCCOCCNCc2ccccc2)c1 17.1%, C=CCNCCCCOc1c(Cl)cc(C)cc1Br 29.7%, Cc1cc(Cl)c(OCCCNCc2ccccc2)c(Br)c1 30.3%, Cc1cc(C)c(OCCCNCc2ccccc2)c(Br)c1 26.8%
